Laboratory results published in PubChem BioAssay AID1159580 (chemical genetic matrix, 2015).
Values joined by “and” are separate entries in the source; they are usually repeats but may differ in a detail not shown here. Equal entries are not always repeated. The campaign covered roughly 5,500 compounds. About 2,000 (36%) were called active. Not shown: some 18% with an inconclusive outcome. No stated cut-off is given here; in the data, active means normalized growth mostly below about 0.91 (no sharp cut-off); inconclusive means no clear call, values can overlap the other calls; inactive means mostly above about 0.92. This is one part of the list.

Assay: chemical genetic growth profiling, strain panel (AID 1159580);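 further: tested at 20 µM; growth read once vehicle control cultures reached saturation at 30 °C; 1 = growth at the plate median or of vehicle wells; lower values mean less growth of the strain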
Conditions: S. cerevisiae deletion strains, growth OD

Measured: normalized growth

Nc1ccn(C2O[C@H](CO)[C@@H](O)[C@@H]2O)c(=O)n1 (stereo partly drawn)
inactive: locus YAL021C, strain ccr4, hits give low values 0.997 | locus YAL026C, strain drs2, hits give low values 0.974 | locus YAL030W, strain snc1, hits give low values 0.999 | locus YBL061C, strain skt5, hits give low values 1.01 | locus YBR009C, strain hhf1, hits give low values 0.972 | locus YBR021W, strain FUR4, hits give low values 1.02 | locus YBR023C, strain chs3, hits give low values 1.02 | locus YBR171W, strain sec66, hits give low values 0.994 | locus YBR229C, strain ROT2, hits give low values 1.01 | locus YBR231C, strain swc5, hits give low values 0.999 | locus YBR279W, strain paf1, hits give low values 0.998 | locus YCL011C, strain gbp2, hits give low values 1 | locus YCL016C, strain dcc1, hits give low values 1.05 | locus YCL029C, strain bik1, hits give low values 1 | locus YCL061C, strain MRC1, hits give low values 1.01 | locus YCL069W, strain vba3, hits give low values 0.979 | locus YCR088W, strain abp1, hits give low values 0.986 | locus YDL005C, strain med2, hits give low values 0.989 | locus YDL035C, strain GPR1, hits give low values 1.03 | locus YDL040C, strain nat1, hits give low values 0.984 | locus YDL074C, strain BRE1, hits give low values 1.01 | locus YDL101C, strain DUN1, hits give low values 1 | locus YDL185W, strain tfp1, hits give low values 0.991 | locus YDL192W, strain arf1, hits give low values 0.998 | locus YDR001C, strain nth1, hits give low values 0.989 | locus YDR069C, strain doa4, hits give low values 0.984 | locus YDR101C, strain arx1, hits give low values 1.02 | locus YDR137W, strain rgp1, hits give low values 1.01 | locus YDR159W, strain sac3, hits give low values 0.961 | locus YDR162C, strain NBP2, hits give low values 1.02 | locus YDR195W, strain ref2 0.997 | locus YDR297W, strain sur2, hits give low values 0.986 | locus YDR318W, strain mcm21, hits give low values 1 | locus YDR334W, strain swr1, hits give low values 0.987 | locus YDR335W, strain msn5, hits give low values 0.997 | locus YDR388W, hits give low values 0.994 | locus YDR392W, strain spt3, hits give low values 0.943 | locus YDR502C, strain sam2, hits give low values 1.02 | locus YEL003W, strain gim4, hits give low values 0.973 | locus YEL037C, strain rad23, hits give low values 0.973 | locus YEL061C, strain CIN8 (second series), hits give low values 0.976 | locus YEL061C, strain CIN8, hits give low values 1.01 | locus YER015W, strain faa2, hits give low values 1.01 | locus YER016W, strain bim1, hits give low values 1.01 | locus YER110C, hits give low values 1 | locus YER111C, strain swi4, hits give low values 0.987 | locus YER155C, strain BEM2 (second series), hits give low values 0.969 | locus YER155C, strain BEM2, hits give low values 1.01 | locus YER167W, strain BCK2, hits give low values 1.01 | locus YFR010W, strain ubp6, hits give low values 0.976 | locus YGL078C, strain dbp3, hits give low values 0.995 | locus YGL086W, strain mad1, hits give low values 1 | locus YGL167C, strain pmr1, hits give low values 1.01 | locus YGL173C, strain kem1, hits give low values 1 | locus YGL227W, strain vid30, hits give low values 0.995 | locus YGL240W, strain doc1, hits give low values 1 | locus YGL248W, strain PDE1, hits give low values 0.987 | locus YGL253W, strain hxk2, hits give low values 1 | locus YGR135W, strain pre9, hits give low values 0.983 | locus YGR252W, strain gcn5, hits give low values 1 | locus YHR013C, strain ard1, hits give low values 1.02 | locus YHR027C, strain rpn1, hits give low values 0.996 | locus YHR030C, strain SLT2, hits give low values 1.01 and 1.02 | locus YHR079C, strain IRE1 (second series), hits give low values 0.996 | locus YHR079C, strain IRE1, hits give low values 1.02 | locus YHR094C, strain hxt1, hits give low values 0.996 | locus YHR129C, strain ARP1, hits give low values 1.01 | locus YHR142W, strain chs7, hits give low values 1.01 | locus YHR200W, strain rpn10, hits give low values 1 | locus YIL066C, strain RNR3, hits give low values 1.01 | locus YIL073C, strain SPO22, hits give low values 1.01 | locus YIL125W, strain kgd1, hits give low values 0.997 | locus YIR030C, strain dcg1, hits give low values 1.01 | locus YJL092W, strain hpr5, hits give low values 0.985 | locus YJL095W, strain BCK1 (second series), hits give low values 1 | locus YJL095W, strain BCK1, hits give low values 0.977 and 1.01 | locus YJL115W, strain asf1, hits give low values 0.978 | locus YJL129C, strain trk1, hits give low values 1.01 | locus YJL134W, strain LCB3, hits give low values 1 | locus YJL154C, strain vps35, hits give low values 0.981 | locus YJL164C, strain tpk1, hits give low values 0.989 | locus YJL166W, strain qcr8, hits give low values 1.02 | locus YJL168C, strain set2, hits give low values 1 | locus YJL187C, strain SWE1 (second series), hits give low values 0.997 | locus YJL187C, strain SWE1, hits give low values 0.994 | locus YJR043C, strain POL32, hits give low values 1.03 | locus YJR066W, strain TOR1, hits give low values 0.99 | locus YJR075W, strain HOC1, hits give low values 1.01
